From PubChem BioAssay (NCI)
Compounds without any hit were thinned out: in the full panel of roughly 79,000, 15% have a hit. Unmarked numbers belong to inactive results. Active and inactive are the calls of the source. Cut-off read from the data, not from the text of the source: active = growth inhibition above about 70%; inactive = the rest.

Key:
[1] = NCI Yeast Anticancer Drug Screen. Data for the rad52 strain (AID 147);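 note: 0% = growth of vehicle-treated control cultures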; conditions: S. cerevisiae rad52 mutant growth inhibition, active compounds read high
Summary of the method: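 Here a repair-compromised yeast strain receives each compound; its growth is then quantified and normalised to vehicle-only controls.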

[2] = NCI Yeast Anticancer Drug Screen. Data for the wt1 strain (AID 149);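 note: 0% = growth of vehicle-treated wt1 cultures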; conditions: S. cerevisiae wt1 strain (SPY 50644) growth inhibition, active compounds read high
Summary of the method: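 Readout: yeast growth inhibition, normalised to vehicle controls, in the wt1 strain exposed to test compounds.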

[3] = NCI Yeast Anticancer Drug Screen. Data for the mgt1 strain (AID 153); conditions: S. cerevisiae mgt1 mutant growth inhibition, active compounds read high
Summary of the method: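 Measured: inhibition of mgt1 yeast growth by compound, normalized to vehicle-treated cultures.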

[4] = NCI Yeast Anticancer Drug Screen. Data for the rad50 strain (AID 155);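 note: 0% = growth of vehicle-only cultures of the same strain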; conditions: S. cerevisiae rad50 strain growth inhibition, active compounds read high
Summary of the method: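 Compounds were tested on a yeast strain with an engineered DNA damage repair alteration; the reported value is growth inhibition normalised to vehicle treatment.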

[5] = NCI Yeast Anticancer Drug Screen. Data for the mec2-1 strain (AID 157); conditions: S. cerevisiae mec2-1 strain, active compounds read high
Summary of the method: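 Using mec2-1 yeast: add compound, measure growth, express inhibition versus vehicle-treated cultures.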

[6] = NCI Yeast Anticancer Drug Screen. Data for the rad14 strain (AID 159);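 note: 0% = growth of vehicle-treated control cultures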; conditions: S. cerevisiae rad14 strain growth inhibition, active compounds read high
Summary of the method: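 Compound-treated yeast with a defined DNA-repair lesion; growth inhibition normalised to vehicle-treated cultures.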

[7] = NCI Yeast Anticancer Drug Screen. Data for the sgs1 mgt1 strain (AID 161);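 note: 0% = growth of cultures given vehicle only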; conditions: S. cerevisiae sgs1 mgt1 strain, active compounds read high
Summary of the method: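 Yeast cells carrying a defined DNA-repair defect were exposed to test compounds. Growth inhibition was measured relative to vehicle-treated controls.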

[8] = NCI Yeast Anticancer Drug Screen. Data for the CLN2oe strain (AID 163);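 note: 0% = growth of vehicle-only control cultures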; conditions: S. cerevisiae CLN2oe strain, active compounds read high
Summary of the method: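 Whole-cell yeast growth assay. A strain engineered for altered cell-cycle control received compound, and inhibition relative to vehicle-treated cultures was recorded.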

[9] = NCI Yeast Anticancer Drug Screen. Data for the cln2 rad14 strain (AID 165);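 note: 0% = growth equal to vehicle treated cultures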; conditions: S. cerevisiae cln2 rad14 strain, active compounds read high
Summary of the method: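 Yeast strain cln2 rad14, bearing defects in cell cycle control and DNA repair, serves as the test system; values reflect growth inhibition compared with vehicle.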

[10] = NCI Yeast Anticancer Drug Screen. Data for the bub3 strain (AID 167); conditions: S. cerevisiae bub3 mutant strain, active compounds read high
Summary of the method: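 Growth of a checkpoint-deficient yeast mutant is measured after compound exposure. Values represent inhibition relative to vehicle.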

[11] = NCI Yeast Anticancer Drug Screen. Data for the wt2 strain (AID 169);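 note: 0% = growth of vehicle-treated yeast cultures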; conditions: S. cerevisiae wt2 strain growth inhibition, active compounds read high
Summary of the method: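 Treated yeast vs. vehicle-treated yeast: growth inhibition determined.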

[12] = NCI Yeast Anticancer Drug Screen. Data for the mlh1 strain (AID 171);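 note: 0% = growth of vehicle-treated control cultures of the same strain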; conditions: S. cerevisiae mlh1 strain growth inhibition, active compounds read high
Summary of the method: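 A yeast strain with a defined genetic lesion serves as the test organism. Cultures receive compound or vehicle, and growth is measured.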

[13] = NCI Yeast Anticancer Drug Screen. Data for the sgs1 strain (AID 173);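 note: 0% = growth of vehicle-only control cultures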; conditions: S. cerevisiae sgs1 mutant, active compounds read high
Summary of the method: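 A genetically defined yeast mutant is incubated with the test compound, and its growth is compared to that of the same strain given vehicle.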

[14] = NCI Yeast Anticancer Drug Screen. Data for the mlh1 rad18 strain (AID 175); conditions: S. cerevisiae mlh1 rad18 strain growth inhibition, active compounds read high
Summary of the method: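 Steps: expose repair-defective yeast to compound; measure growth; express inhibition against vehicle-treated controls.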

[15] = NCI Yeast Anticancer Drug Screen. Data for the rad18 strain (AID 177); conditions: S. cerevisiae rad18 mutant growth inhibition, active compounds read high
Summary of the method: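 Measured value is growth inhibition of a yeast strain bearing a DNA repair alteration, referenced to vehicle-treated cells.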

[16] = at 5.0 µM (retest, dose inferred, filed as 0.5)
[17] = at 50.0 µM (retest, dose inferred, filed as 5.0)

Compound: CCN(CC)C(=S)N/N=C(/C)c1cccc(/C(C)=N\NC(=S)N(CC)CC)n1
- growth inhibition ([1]; at 1.2 µM): -24%
- growth inhibition ([1]; at 3.7 µM): -15%
- growth inhibition ([1]; at 11.0 µM): 7%
- growth inhibition ([1]; at 33.0 µM): 43%
- growth inhibition ([1]; at 100.0 µM): 90% (active)
- growth inhibition ([2]; at 1.2 µM): -4%
- growth inhibition ([2]; at 3.7 µM): -12%
- growth inhibition ([2]; at 11.0 µM): 11%
- growth inhibition ([2]; at 33.0 µM): 60%
- growth inhibition ([2]; at 100.0 µM): 87% (active)
- growth inhibition ([3]; at 1.2 µM): 0%
- growth inhibition ([3]; at 3.7 µM): -14%
- growth inhibition ([3]; at 11.0 µM): 0%
- growth inhibition ([3]; at 33.0 µM): 61%
- growth inhibition ([3]; at 100.0 µM): 91% (active)
- growth inhibition ([4]; at 1.2 µM): -17%
- growth inhibition ([4]; at 3.7 µM): -25%
- growth inhibition [4, 16]: -14%
- growth inhibition ([4]; at 11.0 µM): -12%
- growth inhibition ([4]; at 33.0 µM): 50%
- growth inhibition [4, 17]: 96% (active)
- growth inhibition ([4]; at 50.0 µM): 55.5%
- growth inhibition ([4]; at 100.0 µM): 86% (active)
- growth inhibition ([5]; at 1.2 µM): -43%
- growth inhibition ([5]; at 3.7 µM): -3%
- growth inhibition [5, 16]: 12%
- growth inhibition ([5]; at 11.0 µM): -8%
- growth inhibition ([5]; at 33.0 µM): 52%
- growth inhibition [5, 17]: 95% (active)
- growth inhibition ([5]; at 50.0 µM): 69.1%
- growth inhibition ([5]; at 100.0 µM): 86% (active)
- growth inhibition ([6]; at 1.2 µM): -6%
- growth inhibition ([6]; at 3.7 µM): 10%
- growth inhibition ([6]; at 11.0 µM): 2%
- growth inhibition ([6]; at 33.0 µM): 46%
- growth inhibition ([6]; at 100.0 µM): 92% (active)
- growth inhibition [7, 16]: -5%
- growth inhibition [7, 17]: 91% (active)
- growth inhibition ([7]; at 50.0 µM): 66.7%
- growth inhibition ([8]; at 1.2 µM): 17%
- growth inhibition ([8]; at 3.7 µM): 16%
- growth inhibition ([8]; at 11.0 µM): 31%
- growth inhibition ([8]; at 33.0 µM): 48%
- growth inhibition ([8]; at 100.0 µM): 91% (active)
- growth inhibition [9, 16]: 21%
- growth inhibition [9, 17]: 91% (active)
- growth inhibition ([9]; at 50.0 µM): 34.5%
- growth inhibition ([10]; at 1.2 µM): 7%
- growth inhibition ([10]; at 3.7 µM): 13%
- growth inhibition [10, 16]: 39%
- growth inhibition ([10]; at 11.0 µM): 16%
- growth inhibition ([10]; at 33.0 µM): 56%
- growth inhibition [10, 17]: 90% (active)
- growth inhibition ([10]; at 50.0 µM): 65.2%
- growth inhibition ([10]; at 100.0 µM): 84% (active)
- growth inhibition ([11]; at 1.2 µM): 12%
- growth inhibition ([11]; at 3.7 µM): 4%
- growth inhibition ([11]; at 11.0 µM): 10%
- growth inhibition ([11]; at 33.0 µM): 64%
- growth inhibition ([11]; at 100.0 µM): 89% (active)
- growth inhibition ([12]; at 1.2 µM): -12%
- growth inhibition ([12]; at 3.7 µM): -7%
- growth inhibition ([12]; at 11.0 µM): 9%
- growth inhibition ([12]; at 33.0 µM): 52%
- growth inhibition ([12]; at 100.0 µM): 85% (active)
- growth inhibition ([13]; at 1.2 µM): -14%
- growth inhibition ([13]; at 3.7 µM): -3%
- growth inhibition ([13]; at 11.0 µM): 7%
- growth inhibition ([13]; at 33.0 µM): 39%
- growth inhibition ([13]; at 100.0 µM): 88% (active)
- growth inhibition [14, 16]: 39%
- growth inhibition [14, 17]: 92% (active)
- growth inhibition ([14]; at 50.0 µM): 70.7% (active)
- growth inhibition ([15]; at 1.2 µM): -1%
- growth inhibition ([15]; at 3.7 µM): 9%
- growth inhibition ([15]; at 11.0 µM): 23%
- growth inhibition ([15]; at 33.0 µM): 59%
- growth inhibition ([15]; at 100.0 µM): 91% (active)

Compound: CCC#CCCCOC(=O)c1cc([N+](=O)[O-])cc([N+](=O)[O-])c1
- growth inhibition ([1]; at 1.2 µM): -3%
- growth inhibition ([1]; at 3.7 µM): -4%
- growth inhibition ([1]; at 11.0 µM): 2%
- growth inhibition ([1]; at 33.0 µM): 81% (active)
- growth inhibition ([1]; at 100.0 µM): 98% (active)
- growth inhibition ([2]; at 1.2 µM): -6%
- growth inhibition ([2]; at 3.7 µM): -8%
- growth inhibition ([2]; at 11.0 µM): -10%
- growth inhibition ([2]; at 33.0 µM): 66%
- growth inhibition ([2]; at 100.0 µM): 99% (active)
- growth inhibition ([3]; at 1.2 µM): -5%
- growth inhibition ([3]; at 3.7 µM): -8%
- growth inhibition ([3]; at 11.0 µM): -4%
- growth inhibition ([3]; at 33.0 µM): 93% (active)
- growth inhibition ([3]; at 100.0 µM): 99% (active)
- growth inhibition ([4]; at 1.2 µM): -4%
- growth inhibition ([4]; at 3.7 µM): -6%
- growth inhibition [4, 16]: 6%
- growth inhibition ([4]; at 11.0 µM): 0%
- growth inhibition ([4]; at 33.0 µM): 87% (active)
- growth inhibition [4, 17]: 97% (active)
- growth inhibition ([4]; at 50.0 µM): 99.2% (active)
- growth inhibition ([4]; at 100.0 µM): 98% (active)
- growth inhibition ([5]; at 1.2 µM): -6%
- growth inhibition ([5]; at 3.7 µM): -2%
- growth inhibition [5, 16]: 7%
- growth inhibition ([5]; at 11.0 µM): 2%
- growth inhibition ([5]; at 33.0 µM): 83% (active)
- growth inhibition [5, 17]: 99% (active)
- growth inhibition ([5]; at 50.0 µM): 99.3% (active)
- growth inhibition ([5]; at 100.0 µM): 99% (active)
- growth inhibition ([6]; at 1.2 µM): -5%
- growth inhibition ([6]; at 3.7 µM): -6%
- growth inhibition ([6]; at 11.0 µM): 1%
- growth inhibition ([6]; at 33.0 µM): 79% (active)
- growth inhibition ([6]; at 100.0 µM): 99% (active)
- growth inhibition [7, 16]: 10%
- growth inhibition [7, 17]: 99% (active)
- growth inhibition ([7]; at 50.0 µM): 99.6% (active)
- growth inhibition ([8]; at 1.2 µM): -5%
- growth inhibition ([8]; at 3.7 µM): -11%
- growth inhibition ([8]; at 11.0 µM): -19%
- growth inhibition ([8]; at 33.0 µM): 44%
- growth inhibition ([8]; at 100.0 µM): 99% (active)
- growth inhibition [9, 16]: -7%
- growth inhibition [9, 17]: 94% (active)
- growth inhibition ([9]; at 50.0 µM): 97.7% (active)
- growth inhibition ([10]; at 1.2 µM): -10%
- growth inhibition ([10]; at 3.7 µM): -7%
- growth inhibition [10, 16]: 4%
- growth inhibition ([10]; at 11.0 µM): -6%
- growth inhibition ([10]; at 33.0 µM): 52%
- growth inhibition [10, 17]: 97% (active)
- growth inhibition ([10]; at 50.0 µM): 99.5% (active)
- growth inhibition ([10]; at 100.0 µM): 98% (active)
- growth inhibition ([11]; at 1.2 µM): -7%
- growth inhibition ([11]; at 3.7 µM): -10%
- growth inhibition ([11]; at 11.0 µM): 4%
- growth inhibition ([11]; at 33.0 µM): 98% (active)
- growth inhibition ([11]; at 100.0 µM): 99% (active)
- growth inhibition ([12]; at 1.2 µM): -2%
- growth inhibition ([12]; at 3.7 µM): 0%
- growth inhibition ([12]; at 11.0 µM): 8%
- growth inhibition ([12]; at 33.0 µM): 91% (active)
- growth inhibition ([12]; at 100.0 µM): 99% (active)
- growth inhibition ([13]; at 1.2 µM): -1%
- growth inhibition ([13]; at 3.7 µM): 3%
- growth inhibition ([13]; at 11.0 µM): 23%
- growth inhibition ([13]; at 33.0 µM): 98% (active)
- growth inhibition ([13]; at 100.0 µM): 99% (active)
- growth inhibition [14, 16]: 13%
- growth inhibition [14, 17]: 99% (active)
- growth inhibition ([14]; at 50.0 µM): 99.2% (active)
- growth inhibition ([15]; at 1.2 µM): -3%
- growth inhibition ([15]; at 3.7 µM): 4%
- growth inhibition ([15]; at 11.0 µM): 20%
- growth inhibition ([15]; at 33.0 µM): 94% (active)
- growth inhibition ([15]; at 100.0 µM): 99% (active)
